The whole screen tested about 360,000 compounds, of which about 8,200 (2.3%) were called active. The list comes from a sample in which actives are over-represented; it also holds similar structures and randomly drawn compounds. Values without a mark were called inactive. Cut-off read from the data, not from the text of the source: active = inhibition above about 27%; inactive = the rest.
Target: Fructose-bisphosphate aldolase (Mycobacterium tuberculosis (strain ATCC 25618 / H37Rv)) (UniProt P9WQA3)
Sequence (P9WQA3 whole entry, looked up): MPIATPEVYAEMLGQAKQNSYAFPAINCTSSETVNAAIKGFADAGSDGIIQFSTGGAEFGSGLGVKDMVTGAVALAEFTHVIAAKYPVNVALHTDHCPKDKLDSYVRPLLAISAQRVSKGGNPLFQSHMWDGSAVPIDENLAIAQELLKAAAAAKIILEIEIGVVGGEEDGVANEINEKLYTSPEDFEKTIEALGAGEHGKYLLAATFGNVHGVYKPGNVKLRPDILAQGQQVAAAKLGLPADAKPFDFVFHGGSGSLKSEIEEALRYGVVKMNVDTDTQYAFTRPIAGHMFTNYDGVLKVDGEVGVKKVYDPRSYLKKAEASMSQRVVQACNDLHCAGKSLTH
Assay: Mtb FBA enzyme inhibitors, primary screen, biochemical, fluorescence, strain H37Rv (AID 588726);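 note: 0% = vehicle and 100% = reference inhibitor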
Conditions: purified M. tuberculosis FBA, fluorescence read-out, at 1 µM, hits give high values

**Q.** `CC1(C)CC(=O)C=C(c2ccc(COC(=O)c3cc(F)cc(F)c3)cc2)C1=O` was tested. Which inhibition did it give?
**A.** The inhibition was -0.96%.

**Q.** Which inhibition does the source give for `O=C(NCC(c1cccs1)N1CCOCC1)c1cc(-c2ccccn2)nc2ccccc12` (centres undefined) here?
**A.** Its inhibition is 5.77%.

**Q.** With `CSCC[C@H](NC(=O)N1CCn2c1nc1ccccc12)C(=O)NC1CCCCC1` as the compound, how does the inhibition read?
**A.** Its inhibition is -1.03%.

**Q.** `CCCn1c(=O)c(C(=O)Nc2cc(C)ccn2)c(O)c2ccccc21` was tested. Which inhibition did it give?
**A.** Its inhibition is 1.3%.

**Q.** For `CCOC(=O)c1c(C)[nH]c(C(=O)NCCN2CCOCC2)c1C`, which inhibition is on record?
**A.** The inhibition was 1.62%.

**Q.** With `COc1ccccc1CNC(=O)C1CCN(C(=O)[C@@H]2Cc3ccccc3CN2)CC1` as the compound, how does the inhibition read?
**A.** Its inhibition is -1.63%.

**Q.** `CCC1C(=O)c2ccccc2N(C)C1=O` (centres undefined) was tested. Which inhibition did it give?
**A.** The inhibition was 34.5% (active).

**Q.** For `O=C(CCc1n[nH]c(=O)[nH]c1=O)N/N=C/c1ccc(Br)o1`, which inhibition is on record?
**A.** Its inhibition is 4.62%.

**Q.** For `O=C(NC1CCCC1)C(c1c(F)cccc1Cl)N(C(=O)c1csnn1)C1CC1` (centres undefined), which inhibition is on record?
**A.** The inhibition was -1.18%.

**Q.** How did the inhibition turn out when `CCC(C)N(C(=O)CSc1ncnc2c1cnn2-c1ccccc1)C1CCS(=O)(=O)C1` (centres undefined) was run?
**A.** Its inhibition is -2.78%.

**Q.** `O=C(CCN1CCCCC1)Nc1ccc(F)c(F)c1` was tested. Which inhibition did it give?
**A.** Its inhibition is -0.67%.

**Q.** With `Cc1ccccc1C(=O)N1CCC(C(=O)Nc2ccc(S(=O)(=O)N(C)C(C)C)cc2)CC1` as the compound, how does the inhibition read?
**A.** The inhibition was 1.27%.

**Q.** How did the inhibition turn out when `CCn1c(SC)nc(O)c(C(c2ccc(OC)c(O)c2)c2c(O)nc(SC)n(CC)c2=O)c1=O` was run?
**A.** Its inhibition is 0.76%.

**Q.** Which inhibition does the source give for `CC1C(C)N(C(=O)CCl)c2ccccc2N1C(=O)CCl` (centres undefined) here?
**A.** Its inhibition is -0.21%.

**Q.** With `COc1ccc(CCN(Cc2cc3cccc(C)c3[nH]c2=O)C(=O)N2CCCC2)cc1OC` as the compound, how does the inhibition read?
**A.** Its inhibition is 0.64%.

**Q.** For `O=C(CN(Cc1ccc(Br)cc1)S(=O)(=O)c1ccccc1)NCc1ccncc1`, which inhibition is on record?
**A.** Its inhibition is 3.05%.

**Q.** `CCOC(=O)c1c(-c2ccccc2)oc2ccc(OC(=O)N(C)C)cc12` was tested. Which inhibition did it give?
**A.** Its inhibition is 38.7% (active).

**Q.** With `COc1nc(N=C(N)N)nc2c(C)cccc12` as the compound, how does the inhibition read?
**A.** The inhibition was 32.9% (active).

**Q.** For `COc1ccc(C(C)C)cc1S(=O)(=O)Nc1ncn[nH]1`, which inhibition is on record?
**A.** The inhibition was -1.62%.

**Q.** For `O=c1[nH]c2ccccc2n2c(-c3ccccc3)nnc12`, which inhibition is on record?
**A.** Its inhibition is 4.09%.

**Q.** With `O=C(CN1CCN(S(=O)(=O)/C=C/c2ccccc2)CC1)NC(=O)NCc1ccco1` as the compound, how does the inhibition read?
**A.** Its inhibition is -1.09%.

**Q.** Which inhibition does the source give for `Cc1nn2c(c1-c1ccccc1)N=C(c1ccco1)CC2c1ccccc1` (centres undefined) here?
**A.** Its inhibition is -3.5%.

**Q.** `O=C(Cc1cccs1)NCc1cccc(C(F)(F)F)c1` was tested. Which inhibition did it give?
**A.** Its inhibition is 2.86%.

**Q.** `O=C(O)Cc1sc(-c2ccc(C(=O)O)cc2)nc1-c1ccccc1` was tested. Which inhibition did it give?
**A.** The inhibition was 37% (active).

**Q.** `Cn1cccc1-c1nc2ccccc2n1C` was tested. Which inhibition did it give?
**A.** Its inhibition is 28.6% (active).

**Q.** With `O=C(CSc1nnc(-c2ccccc2O)o1)NC1CCCCC1` as the compound, how does the inhibition read?
**A.** The inhibition was 0.67%.

**Q.** Which inhibition does the source give for `Cc1cc(=O)oc2c(C)c(OCC(=O)N3CCN(Cc4ccc5c(c4)OCO5)CC3)ccc12` here?
**A.** Its inhibition is 20.6%.

**Q.** With `Cc1ccc(S(=O)(=O)N2CCC(C(=O)OCC(=O)N3CC(=O)Nc4ccccc43)CC2)cc1` as the compound, how does the inhibition read?
**A.** Its inhibition is -1.07%.

**Q.** Which inhibition does the source give for `Cc1nc2ccccc2c(C(=O)O)c1-c1ccccn1` here?
**A.** The inhibition was -2.32%.

**Q.** For `Cc1ccc(CCCOC(=O)C[N+]2(C)CCCC2)cc1`, which inhibition is on record?
**A.** Its inhibition is 2.21%.

**Q.** Which inhibition does the source give for `Cc1ccc(C)c(-n2cc(CN3CCN(C(=O)c4ncn[nH]4)CC3)c(-c3ccccc3)n2)c1` here?
**A.** Its inhibition is -1.74%.

**Q.** How did the inhibition turn out when `Cc1ccc2c(C)c(C(=O)N3CCC(N4CCC(C(=O)NC5CC5)CC4)CC3)oc2c1` was run?
**A.** Its inhibition is 1.31%.

**Q.** Which inhibition does the source give for `Cc1nc(SC(C)C)[nH]c(=O)c1Cc1ccccc1` here?
**A.** The inhibition was 0.91%.

**Q.** Which inhibition does the source give for `Cc1nc2ccccc2nc1CC(O)(c1ccccc1)c1ccccc1` here?
**A.** The inhibition was 0.56%.

**Q.** With `Cc1nc(-c2ccccc2)cn2c1nc1ccccc12` as the compound, how does the inhibition read?
**A.** Its inhibition is 119% (active).

**Q.** How did the inhibition turn out when `O=C(CN1C(=O)NC2(CCCCC2)C1=O)NCCC1=CCCCC1` was run?
**A.** The inhibition was 1.11%.

**Q.** With `CCN(C(=O)COC(=O)c1ccc(COc2ccc3c(C)cc(=O)oc3c2)cc1)C1CCS(=O)(=O)C1` (centres undefined) as the compound, how does the inhibition read?
**A.** The inhibition was 44.6% (active).

**Q.** For `Cc1ccc(C2=NN(C)c3nc4ccccc4n3C2)cc1`, which inhibition is on record?
**A.** The inhibition was 13.4%.

**Q.** For `Cc1ccc(-n2cc(CN(C)Cc3nccn3C)c(-c3cccc(C)c3)n2)cc1`, which inhibition is on record?
**A.** Its inhibition is -2.31%.

**Q.** Which inhibition does the source give for `CN(C)S(=O)(=O)c1ccc(NC(=O)N2CCOCC2)cc1` here?
**A.** Its inhibition is 3.98%.

**Q.** How did the inhibition turn out when `O=C(NNC(=S)NC1CC2CCC1C2)c1ccc(Cl)cc1` (centres undefined) was run?
**A.** Its inhibition is -1.27%.

**Q.** Which inhibition does the source give for `O=C(Cc1ccc(F)cc1)NC1CCCC1` here?
**A.** The inhibition was -0.93%.

**Q.** For `COCCNc1ncnc2c1ncn2[C@H]1CN(Cc2ccc(OC)cc2)C[C@@H](CO)O1`, which inhibition is on record?
**A.** Its inhibition is 1.53%.

**Q.** `CN(C)c1cc(-c2ccc(F)cc2)oc(=O)c1Cl` was tested. Which inhibition did it give?
**A.** Its inhibition is -2.58%.

**Q.** Which inhibition does the source give for `CCC(=O)Nc1ccc(-c2ccc(N3CCCCC3)nn2)cc1` here?
**A.** The inhibition was 4.9%.

**Q.** How did the inhibition turn out when `COc1ccc(CCNC(=O)C(=O)NCC2OCCN2S(=O)(=O)c2ccc(OC)c(C)c2)cc1` (centres undefined) was run?
**A.** The inhibition was -0.91%.

**Q.** For `CSCC[C@H](NC(=O)NC1CCCC1)C(=O)O`, which inhibition is on record?
**A.** Its inhibition is -1.95%.

**Q.** With `C=CCOc1ccc(/C=C/C(=O)OCC(=O)NCC2CCCO2)cc1` (centres undefined) as the compound, how does the inhibition read?
**A.** The inhibition was 1.08%.

**Q.** `O=c1[nH]c(CN2CCOCC2)nc2scc(-c3ccccc3)c12` was tested. Which inhibition did it give?
**A.** The inhibition was -0.65%.

**Q.** For `CC1(C(=O)NCC2CCOCC2)Cc2c(-c3cccc(C(N)=O)c3)ccnc2O1` (centres undefined), which inhibition is on record?
**A.** The inhibition was -0.46%.

**Q.** For `CC(C)(C)n1nnc(CCc2nnn(C(C)(C)C)n2)n1`, which inhibition is on record?
**A.** Its inhibition is 2.81%.

**Q.** For `Cc1ccc2[nH]c(=O)c(-c3nc4c(C)cccn4c3NCc3ccco3)cc2c1`, which inhibition is on record?
**A.** Its inhibition is 4.83%.

**Q.** How did the inhibition turn out when `O=C(CN1CCN(C2CCS(=O)(=O)C2)CC1)N1N=C(c2ccc(Cl)cc2)CC1c1ccco1` (centres undefined) was run?
**A.** The inhibition was -0.95%.

**Q.** `CC(=O)N1CCC(C(=O)Nc2nc(-c3ccccc3)ns2)CC1` was tested. Which inhibition did it give?
**A.** The inhibition was -0.01%.

**Q.** Which inhibition does the source give for `Cc1ccccc1NC(=O)NC1(C(=O)N2CCCC2)CCCCC1` here?
**A.** Its inhibition is -0.74%.

**Q.** `OC(c1nnc(-c2ccccc2)o1)c1cccs1` (centres undefined) was tested. Which inhibition did it give?
**A.** Its inhibition is -4.15%.

**Q.** How did the inhibition turn out when `CC(=O)NN1C(=O)c2ccccc2NC1c1ccccc1` (centres undefined) was run?
**A.** The inhibition was 37.3% (active).

**Q.** With `CSCCC(NC(=O)c1ccco1)C(=O)NCCc1ccc(F)cc1` (centres undefined) as the compound, how does the inhibition read?
**A.** The inhibition was 0.46%.

**Q.** Which inhibition does the source give for `c1cc(-c2ccc3[nH]ccc3c2)n2ccnc2c1` here?
**A.** Its inhibition is 81.5% (active).

Source: PubChem BioAssay AID588726 (The Scripps Research Institute Molecular Screening Center, 2011)
